39 compounds from PubChem BioAssay can be followed below.

A number with no mark means an inactive call. The source made the active and inactive calls. No stated cut-off is given here; in the data, active means fold change permeability below about 0.7 or above about 1.3; inactive means in between. Positions of bridges follow the written chain, without caps; N, C: chain ends. Non-standard residues stand in square brackets, D forms with d. Residues, ends and D or L forms follow the SMILES beside them. hArg = N=C(N)NCCCC[CH](N)C(=O)O; Mpa = O=C(O)CCS

A short description of the assay: modulators of brain endothelial barrier permeability, primary screen, cell-based, FITC-avidin fluorescence, HTS (AID 1963498). Further: test concentration not given here. Particulars: actives lie on both sides.
For `CC(/C=C1\SC(=S)N(CC(=O)O)C1=O)=C\c1ccccc1`, the fold change permeability was 1.

Take `CC(C)(C)c1ccc(S(=O)(=O)/C=C/C#N)cc1`: the fold change permeability was 1.2.

Turning to `O=C(O)c1ccccc1Nc1ccccc1`, the fold change permeability is 1.

Turning to `COC(=O)[C@@H](N)Cc1ccc(O)c(O)c1`, the fold change permeability is 1.

With `NO`, the fold change permeability was 1.1.

For `C(=C\c1ccccc1)/CN1CCN(C(c2ccccc2)c2ccccc2)CC1`, the fold change permeability is 1.2.

For `O=C(Nc1cccc(C(=O)Nc2ccc(S(=O)(=O)O)c3cc(S(=O)(=O)O)cc(S(=O)(=O)O)c23)c1)Nc1cccc(C(=O)Nc2ccc(S(=O)(=O)O)c3cc(S(=O)(=O)O)cc(S(=O)(=O)O)c23)c1`, the fold change permeability is 0.9.

In the case of `O=C1c2ccccc2-c2n[nH]c3cccc1c23`, the fold change permeability is 1.5 (active).

For the compound `COc1ccc(CCn2nnnc2C2(c3ccc(C)cc3)CC2)cc1`, the fold change permeability is 1.6 (active).

Consider `Nc1ccc2c3c(cccc13)C(=O)NC2=O`, for which the fold change permeability is 2.8 (active).

As for `NC(=O)C1CSSCCC(=O)NC(CCCCN=C(N)N)C(=O)NCC(=O)NC(CC(=O)O)C(=O)NC(Cc2c[nH]c3ccccc23)C(=O)N2CCCC2C(=O)N1` (centres undefined) ([Mpa][hArg]GDWPC-NH2; disulfide 1-7; configuration not given here), the fold change permeability is 0.9.

For the compound `Cc1cc(C(C)(C)C)cc(C)c1CC1=NCCN1`, the fold change permeability is 2 (active).

Regarding `O=c1[nH]c2cc([N+](=O)[O-])c([N+](=O)[O-])cc2[nH]c1=O`, the fold change permeability is 1.2.

As for `O=C(O)CCc1ccc(NCc2cccc(Oc3ccccc3)c2)cc1`, the fold change permeability is 0.7 (active).

Regarding `O=C(Nc1ccccc1C(=O)NC1CCCCNC1=O)c1cc2ccccc2s1` (centres undefined), the fold change permeability is 1.9 (active).

Take `N=C(N)c1ccc(OCCCCCOc2ccc(C(=N)N)cc2)cc1`: the fold change permeability was 1.1.

For the compound `Cc1cccc(Nc2ccccc2C(=O)O)c1`, the fold change permeability is 0.9.

`N=c1ccn2c(n1)O[C@H]1[C@H](O)[C@@H](CO)O[C@H]12`: the fold change permeability was 1.1.

Consider `NS(=O)(=O)C#Cc1ccccc1`, for which the fold change permeability was 1.8 (active).

As for `O=C1c2cccc3c2[C@H](CCC3)CN1[C@@H]1CN2CCC1CC2`, the fold change permeability was 1.3 (active).

With `O=C(CCCN1CCC(O)(c2cccc(C(F)(F)F)c2)CC1)c1ccc(F)cc1`, the fold change permeability is 1.6 (active).

Consider `COCC(=O)O[C@]1(CCN(C)CCCc2nc3ccccc3[nH]2)CCc2cc(F)ccc2[C@@H]1C(C)C`, for which the fold change permeability was 1.5 (active).

On to `Cc1ccc(C(=O)Nc2cnc(N3CCC(C(N)=O)(N4CCCCC4)CC3)c(C(=O)O)c2)cc1`, for which the fold change permeability was 1.

Turning to `S=C(Nc1ccccc1)Nc1nccs1`, the fold change permeability is 1.3 (active).

In the case of `Cc1ccc(C(=O)Nc2ccc(S(=O)(=O)O)c3cc(S(=O)(=O)O)cc(S(=O)(=O)O)c23)cc1NC(=O)c1cccc(NC(=O)Nc2cccc(C(=O)Nc3cc(C(=O)Nc4ccc(S(=O)(=O)O)c5cc(S(=O)(=O)O)cc(S(=O)(=O)O)c45)ccc3C)c2)c1`, the fold change permeability is 1.3 (active).

Consider `O=C1NC(=O)C(Cc2ccc3cc(OCc4ccccc4F)ccc3c2)S1` (centres undefined), for which the fold change permeability was 1.3 (active).

On to `COC(=O)[C@H]1[C@H]2C[C@@H]3c4[nH]c5cc(OC)ccc5c4CCN3C[C@H]2C[C@@H](OC(=O)c2cc(OC)c(OC)c(OC)c2)[C@@H]1OC`, for which the fold change permeability was 1.5 (active).

As to `COc1ccc(C2(CNC(=O)c3ccc(NC(=O)c4ccco4)cc3)CCOCC2)cc1`, the fold change permeability was 0.7 (active).

As to `NC(=O)C(c1ccccc1)(c1ccccc1)[C@@H]1CCN(CCc2ccc3c(c2)CCO3)C1`, the fold change permeability is 0.8.

Turning to `CNCCCC1c2ccccc2C=Cc2ccccc21`, the fold change permeability was 1.1.

As for `Cc1cc(Cl)ccc1OCCCC(=O)NO`, the fold change permeability was 1.

As for `Cn1c(=O)c2c(nc(/C=C/c3cccc(Cl)c3)n2C)n(C)c1=O`, the fold change permeability was 1.6 (active).

Turning to `CCCN1C[C@H](CSC)C[C@@H]2c3cccc4[nH]cc(c34)C[C@H]21`, the fold change permeability was 1.1.

`CCCCCCN(CCCCCC)C(=O)Cc1c(-c2ccc(F)cc2)[nH]c2ccccc12`: the fold change permeability is 1.4 (active).

In the case of `CC(C)Cc1ccc([C@H](C)C(=O)O)cc1`, the fold change permeability is 2.3 (active).

As for `CNC(=O)Oc1ccc2c(c1)[C@]1(C)CCN(C)[C@@H]1N2C`, the fold change permeability was 0.8.

As for `COc1ccccc1N1CCN(CC(O)COc2cccc3ccccc23)CC1` (centres undefined), the fold change permeability is 0.8.

Consider `NC1=NCC2c3ccccc3Cc3ccccc3N12` (centres undefined), for which the fold change permeability is 0.8.

With `COc1cc2nc(N(C)CCCNC(=O)C3CCCO3)nc(N)c2cc1OC` (centres undefined), the fold change permeability was 1.
